From PubChem BioAssay (NCATS)
Results filed as inconclusive are left out. Calls of active or inactive are those of the source. Unless noted, the call rests on the fitted dose curve; in most records, active means well fitted curve in the direction sought with a large enough effect; inconclusive means small, poorly fitted or top-dose-only effect, or another doubt; inactive means no such curve, though single readings can be large; an effect the other way counts as inactive or inconclusive.

Key:
[1] = target: Bile acid receptor (Homo sapiens) (UniProt Q96RI1); experiment: qHTS assay for small molecule antagonists of farnesoid X receptor signaling (AID 588526; calls by dose curve); conditions: HEK293T FXR-UAS-bla, beta-lactamase ratio, antagonist mode; series mostly up to 76.7 µM
Procedure, shortened: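 Concentration-response titrations were fitted to the Hill equation for half-maximal inhibition and maximal response, with data normalised to 50 uM chenodeoxycholic acid and DMSO control wells. Cells: FXR-UAS-bla HEK293T, dialyzed FBS.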

[2] = target: Peroxisome proliferator-activated receptor gamma (Homo sapiens) (UniProt P37231); experiment: qHTS assay for small molecule antagonists of peroxisome proliferator-activated receptor gamma signaling (AID 588537; active means well fitted inhibition curve with a large enough effect in the signal ratio, with a control signal flat, not every such curve was filed as active; the % refers to the signal ratio;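 further: reporter cells co-stimulated with 50 nM rosiglitazone agonist during compound treatment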); conditions: HEK293 PPARg-UAS-bla, beta-lactamase ratio, antagonist mode; series mostly up to 76.8 µM
Procedure, shortened: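 PPAR-gamma-UAS-bla HEK293 cells (3000/well, 1% charcoal/dextran-stripped FBS) were preincubated 6-6.5 h at 37 C, given titrated compounds, then stimulated with 50 nM rosiglitazone for 16 h. Beta-lactamase activity was read with CCF4 dye; IC50 came from Hill fits.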

[3] = Cell Viability - BJ (AID 421; calls by dose curve;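 further: potency means the concentration at half of the fitted maximal effect; cells exposed to compound for 40 hours at 37 °C before readout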); conditions: BJ fibroblast viability, qHTS
Procedure, shortened: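 Normal human BJ foreskin fibroblasts, 1500/well in complete medium, treated 40 hr at 37 °C. Cellular ATP by CellTiter-Glo luminescence; normalized to DMSO and 100 uM tamoxifen, AC50 from Hill fit.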

[4] = Cell Viability - Jurkat (AID 426;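 active means dose-dependent loss of cell ATP signal giving a full or clear fitted curve, ranked by lower potency value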; further: potency means the concentration at half of the fitted maximal effect); conditions: qHTS
Procedure, shortened: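 Jurkat (clone E6-1, human T-cell leukemia) cells, 5000/well in complete medium, were exposed to compound for 40 hr at 37 °C. Viability was read as intracellular ATP by CellTiter-Glo luminescence; AC50 came from Hill fits of concentration-response data.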

[5] = Cell Viability - Hek293 (AID 427;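 active means compounds whose dose-response curve shows a full or clear partial loss of cell viability, called from curve shape rather than a numeric limit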;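 further: potency means the concentration at half of the fitted maximal effect; cells exposed to compound for 40 hours at 37 °C before reading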); conditions: qHTS
Procedure, shortened: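 HEK293 cells in complete medium were exposed to compound for 40 hr at 37 °C, then cellular ATP was read by CellTiter-Glo luminescence. Data were normalized to DMSO (basal) and 100 uM tamoxifen (100% inhibition), and AC50 came from Hill fits.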

[6] = Cell Viability - HepG2 (AID 433; calls by dose curve;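 further: potency means the concentration at half of the fitted maximal effect; potency for ATP loss meaning cytotoxicity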); conditions: qHTS
Procedure, shortened: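 Cytotoxicity is scored as loss of intracellular ATP in HepG2 cells exposed to compounds for 40 h. Concentration-response curves, normalized to DMSO and 100 uM tamoxifen, give AC50 values.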

[7] = Cell Viability - MRC5 (AID 434; calls by dose curve;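 further: potency means the concentration at half of the fitted maximal effect; potency reflects cytotoxicity seen as loss of intracellular ATP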); conditions: MRC5 lung fibroblast viability, qHTS
Procedure, shortened: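 MRC5 normal human lung fibroblasts (1500/well) were treated with compounds for 40 hr at 37 °C in complete medium, and viable cells were measured as intracellular ATP by CellTiter-Glo luminescence. AC50 came from Hill fits, normalized to DMSO and 100 uM tamoxifen.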

[8] = Cell Viability - SK-N-SH (AID 435; calls by dose curve;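 further: potency means the concentration at half of the fitted maximal effect; compound exposure lasted 40 h at 37 °C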); conditions: SK-N-SH neuroblastoma cell viability qHTS
Procedure, shortened: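 Cells seeded at 1500 per well and incubated 5 hr at 37 °C. Compound added, then 40 hr at 37 °C. CellTiter-Glo added, 20 min at room temperature, luminescence read.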

[9] = Cell Viability - N2a (AID 540); conditions: N2a mouse neuroblastoma cell viability; series mostly up to 92.2 µM; further: nearly all actives have a fitted effect of over 45% in size
Procedure, shortened: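 Mouse neuroblastoma N2a cells (1500/well) were preincubated 5 hr at 37 °C, then exposed to compounds for 40 hr at 37 °C in complete medium. Viability was read as intracellular ATP by CellTiter-Glo luminescence; AC50 from Hill fits.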

[10] = Cell Viability - NIH 3T3 (AID 541); conditions: NIH 3T3 cell viability, qHTS; series mostly up to 92.2 µM; further: nearly all actives have a fitted effect of over 25% in size
Procedure, shortened: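 NIH 3T3 mouse embryo fibroblasts (1000 cells/well) were plated in complete medium and treated with compound for 40 hr at 37 °C. Viability was read as intracellular ATP by CellTiter-Glo luminescence; AC50 values came from Hill-equation fits of concentration-response data.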

[11] = Cell Viability - HUV-EC-C (AID 542); conditions: HUV-EC-C endothelial cell viability, qHTS; series mostly up to 92.2 µM; further: nearly all actives have a fitted effect of over 35% in size
Procedure, shortened: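 HUV-EC-C normal human vascular endothelial cells, 1000 cells/well, pre-incubated 5 hr at 37 °C, then exposed to compounds for 40 hr at 37 °C in complete medium. Viability measured as intracellular ATP by CellTiter-Glo luminescence; AC50 from Hill fits.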

[12] = Cell Viability - H-4-II-E (AID 543); conditions: H-4-II-E rat hepatoma viability; series mostly up to 92.2 µM; further: nearly all actives have a fitted effect of over 35% in size
Procedure, shortened: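 Rat hepatoma H-4-II-E cells (1500/well) were plated, incubated 5 hr at 37 °C, then exposed to compounds for 40 hr at 37 °C. Cellular ATP was read by CellTiter-Glo luminescence; AC50 came from Hill-equation fits of concentration-response data.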

[13] = Cell Viability - SH-SY5Y (AID 544); conditions: SH-SY5Y neuroblastoma cell viability; series mostly up to 92.2 µM; further: nearly all actives have a fitted effect of over 55% in size
Procedure, shortened: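 Human neuroblastoma SH-SY5Y cells (1500/well) in complete medium were exposed to compounds for 40 hr at 37 °C; intracellular ATP was then quantified by CellTiter-Glo luminescence after 20 min at room temperature. AC50 came from Hill-equation concentration-response fits.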

[14] = Cell Viability - Renal Proximal Tubule (AID 545); conditions: renal proximal tubule cells viability, primary cells of rat origin; series mostly up to 91.7 µM; further: nearly all actives have a fitted effect of over 40% in size
Procedure, shortened: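 Cytotoxicity is scored as a concentration-dependent drop in cellular ATP in primary rat renal proximal tubule cells exposed for 40 hr. AC50 derives from Hill modelling.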

[15] = Cell Viability - Mesenchymal (AID 546); conditions: mesenchymal cells viability, qHTS; series mostly up to 91.7 µM;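 further: cells exposed to compound for 40 hours before reading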
Procedure, shortened: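 Normal human renal glomerulus-derived kidney mesenchymal cells, 1000 per well in complete medium, were treated with compounds for 40 hr at 37 °C. Viability was read as intracellular ATP by CellTiter-Glo luminescence; AC50 values came from Hill-equation fits of qHTS concentration-response data.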

[16] = qHTS Assay for Identification of Small Molecule Inducers of Hypoxia Response (AID 2120; active means well fitted curve in the direction sought with a large enough effect in the signal ratio, with a control signal flat, not every such curve was filed as active; the % refers to the signal ratio); conditions: hypoxia response reporter cells, beta-lactamase ratio readout; series mostly up to 104 µM
Procedure, shortened: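 HRE-beta-lactamase reporter in CellSensor HRE-bla ME-180 cells, 2500 cells/well in Opti-MEM with 0.5% dialyzed FBS; compounds tested as titration series, 17 h at 37 degrees C. CCF4 substrate 2.5 h at room temperature; AC50 from 460/530 nm ratio.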

[17] = target: Peroxisome proliferator-activated receptor gamma (Homo sapiens) (UniProt P37231); experiment: qHTS assay for small molecule agonists of peroxisome proliferator-activated receptor gamma signaling (AID 588536; active means well fitted curve in the direction sought with a large enough effect in the signal ratio, with a control signal flat, not every such curve was filed as active; the % refers to the signal ratio); conditions: HEK293 PPARg-UAS-bla, beta-lactamase ratio, 16 h, percent of rosiglitazone response, DMSO as zero; series mostly up to 76.7 µM
Procedure, shortened: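 GeneBLAzer PPAR-gamma-UAS-bla HEK293 cells in 1% charcoal/dextran-treated FBS medium were treated 16 h at 37 C with compounds. Beta-lactamase activity was read by CCF4 ratio (460/530 nm). Response was normalized to 2 uM rosiglitazone (100%) and DMSO, then Hill-fitted for EC50 and efficacy.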

[18] = target: Vitamin D3 receptor (Homo sapiens) (UniProt P11473); experiment: qHTS assay for small molecule antagonists of vitamin D receptor signaling (AID 588541; calls by dose curve;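 further: receptor activated by calcitriol during compound treatment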); conditions: HEK293T VDR-UAS-bla, beta-lactamase ratio, antagonist mode; series mostly up to 76.7 µM
Procedure, shortened: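 VDR-UAS-bla HEK293T cells (2000/well, 2% charcoal-stripped FBS) were treated with titrated compounds plus 1-alpha,25-dihydroxyvitamin D3 (50 nM or 3 nM final) for 16 h at 37 C. CCF4 beta-lactamase fluorescence was read; Hill fits gave IC50.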

[19] = target: Vitamin D3 receptor (Homo sapiens) (UniProt P11473); experiment: qHTS assay for small molecule agonists of vitamin D receptor signaling (AID 588543; calls by dose curve); conditions: HEK293T VDR-UAS-bla, beta-lactamase ratio, 16 h; series mostly up to 76.8 µM
Procedure, shortened: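 qHTS in agonist mode: compound titrations stimulate a VDR-driven β-lactamase reporter in HEK293T cells over 16 h at 37 °C. Response normalized to 50 nM 1α,25-dihydroxyvitamin D3 = 100%, DMSO = 0%; Hill fitting gives EC50 and maximal response.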

[20] = target: Luciferin 4-monooxygenase (Photinus pyralis) (UniProt P08659); experiment: Biochemical firefly luciferase enzyme assay for NPC (AID 624030);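 further: purified P. pyralis luciferase at 10 nM with luciferin and ATP substrate; nearly all actives have a fitted effect of over 70% in size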; conditions: purified P. pyralis luciferase, luminescence, 5 min; series mostly up to 58.6 µM
Procedure, shortened: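 Counter-screen for direct inhibition of the luciferase enzyme by approved-drug library compounds, run at 10 nM enzyme in 50 mM Tris acetate (final). Luminescence was read within 5 min of enzyme-buffer addition and normalized to PTC124 versus DMSO (0%).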

Measured: Potency

Sequence of Vitamin D3 receptor (Homo sapiens) (P11473 whole entry, looked up): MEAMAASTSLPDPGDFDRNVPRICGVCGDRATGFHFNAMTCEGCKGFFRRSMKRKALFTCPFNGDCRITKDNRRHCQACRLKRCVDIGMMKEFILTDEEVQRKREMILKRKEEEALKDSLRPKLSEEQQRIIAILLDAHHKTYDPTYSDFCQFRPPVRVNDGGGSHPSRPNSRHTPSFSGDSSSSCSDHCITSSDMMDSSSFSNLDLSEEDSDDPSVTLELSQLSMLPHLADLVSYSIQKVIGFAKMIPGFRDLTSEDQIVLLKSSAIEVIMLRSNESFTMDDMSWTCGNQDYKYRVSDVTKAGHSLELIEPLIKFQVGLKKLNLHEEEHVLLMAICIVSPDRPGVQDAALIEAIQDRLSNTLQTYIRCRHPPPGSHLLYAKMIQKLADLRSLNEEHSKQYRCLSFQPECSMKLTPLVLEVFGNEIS
Sequence of Bile acid receptor (Homo sapiens) (Q96RI1 whole entry, looked up): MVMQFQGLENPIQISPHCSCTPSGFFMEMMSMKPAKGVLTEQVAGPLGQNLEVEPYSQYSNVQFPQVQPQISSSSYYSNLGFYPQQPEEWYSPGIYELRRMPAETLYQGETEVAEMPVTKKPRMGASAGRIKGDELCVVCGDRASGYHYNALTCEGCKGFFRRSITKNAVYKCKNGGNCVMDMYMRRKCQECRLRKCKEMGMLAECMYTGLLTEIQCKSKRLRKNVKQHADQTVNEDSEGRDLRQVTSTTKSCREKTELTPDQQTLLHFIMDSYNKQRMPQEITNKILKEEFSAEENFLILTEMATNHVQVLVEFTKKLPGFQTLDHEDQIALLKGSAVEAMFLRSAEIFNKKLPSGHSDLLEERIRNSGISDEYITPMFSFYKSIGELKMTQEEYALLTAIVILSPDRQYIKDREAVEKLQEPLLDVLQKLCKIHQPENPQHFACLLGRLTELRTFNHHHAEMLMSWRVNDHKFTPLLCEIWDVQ
Sequence of Peroxisome proliferator-activated receptor gamma (Homo sapiens) (P37231 whole entry, looked up): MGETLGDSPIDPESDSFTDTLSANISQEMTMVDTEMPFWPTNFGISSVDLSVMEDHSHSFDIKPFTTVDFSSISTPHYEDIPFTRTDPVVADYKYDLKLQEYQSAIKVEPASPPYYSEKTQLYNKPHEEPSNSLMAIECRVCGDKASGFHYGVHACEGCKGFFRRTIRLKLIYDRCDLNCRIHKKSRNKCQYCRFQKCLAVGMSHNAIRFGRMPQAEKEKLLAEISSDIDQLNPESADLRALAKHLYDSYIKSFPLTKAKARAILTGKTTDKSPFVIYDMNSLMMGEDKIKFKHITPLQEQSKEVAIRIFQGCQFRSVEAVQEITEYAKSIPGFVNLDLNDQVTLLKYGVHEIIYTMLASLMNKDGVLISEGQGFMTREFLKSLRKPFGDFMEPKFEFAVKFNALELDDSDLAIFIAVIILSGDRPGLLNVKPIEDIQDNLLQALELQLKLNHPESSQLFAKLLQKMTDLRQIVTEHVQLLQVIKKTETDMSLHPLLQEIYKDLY
Sequence of Luciferin 4-monooxygenase (Photinus pyralis) (P08659 whole entry, looked up): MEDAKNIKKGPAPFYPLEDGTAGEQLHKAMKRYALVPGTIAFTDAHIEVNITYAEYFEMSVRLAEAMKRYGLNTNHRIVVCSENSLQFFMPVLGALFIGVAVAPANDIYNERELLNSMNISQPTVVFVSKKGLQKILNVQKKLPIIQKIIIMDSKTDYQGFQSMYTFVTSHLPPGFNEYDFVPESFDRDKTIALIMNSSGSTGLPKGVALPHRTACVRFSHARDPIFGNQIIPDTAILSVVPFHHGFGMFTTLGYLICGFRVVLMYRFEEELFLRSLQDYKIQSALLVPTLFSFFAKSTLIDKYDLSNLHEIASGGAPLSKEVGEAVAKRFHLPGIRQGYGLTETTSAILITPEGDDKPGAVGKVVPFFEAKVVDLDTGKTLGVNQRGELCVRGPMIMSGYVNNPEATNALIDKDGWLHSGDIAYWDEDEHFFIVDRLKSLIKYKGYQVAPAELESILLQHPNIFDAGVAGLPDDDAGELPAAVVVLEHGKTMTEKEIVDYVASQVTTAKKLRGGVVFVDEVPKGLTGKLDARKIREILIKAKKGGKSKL

C=CC(C)(O)CCC=C(C)C (stereo unspecified)
inactive: [1] | [2]

CC1=CC(=O)CC(C)(C)C1(O)/C=C/C(C)=C\C(=O)O (stereo unspecified)
inactive: [3] > 92 µM | [4] > 92 µM | [5] > 92 µM | [6] > 92 µM | [7] > 92 µM | [8] > 92 µM | [9] | [10] | [11] | [12] | [13] | [14] | [15] | [16] | [1] | [17] | [2] | [18] | [19]

CN1CCCC[C@@H]1CCN1c2ccccc2Sc2ccc(S(C)=O)cc21 (stereo partly specified)
inactive: [20]

Cc1occc(=O)c1O
inactive: [3] > 92 µM | [4] > 92 µM | [5] > 92 µM | [6] > 92 µM | [7] > 92 µM | [8] > 92 µM | [9] | [10] | [11] | [12] | [13] | [14] | [15] | [16] | [17] | [18] | [19]

CN1[C@@H]2CC[C@H]1CC(OC(=O)[C@@H](O)c1ccccc1)C2 (stereo partly specified)
inactive: [20]

CC[C@@]12CCCN3CCc4c(n(c5ccccc45)C(=O)C1)[C@H]32
inactive: [20]
